Holding throughout (assay): universal protein binding microarray (PBM); transcription factors of Arabidopsis thaliana; high values mean tight binding
What all share (details): protein: recombinant; tags: GST; chain copies: 2; dsDNA, one strand shown

The target of experiment [1] is T1, GST-ANAC092(1-176) (Arabidopsis thaliana, UniProt Q9FKA0 1-176).
T1 sequence: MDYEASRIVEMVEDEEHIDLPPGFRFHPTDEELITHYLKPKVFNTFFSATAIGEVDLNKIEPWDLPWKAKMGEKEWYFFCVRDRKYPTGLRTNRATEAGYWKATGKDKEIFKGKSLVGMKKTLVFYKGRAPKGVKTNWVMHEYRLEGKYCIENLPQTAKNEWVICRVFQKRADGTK
The procedure, abridged:
(§1)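 Binding is expressed as the normalised enrichment score (E-score). Proteins carrying a GST tag, whether NAC-domain, full-length or DNA-binding-domain forms, were induced in cells, and zinc acetate was added for zinc-finger proteins. After purification on glutathione–Sepharose 4B and quantification by A280 or anti-GST western blot, each was applied in duplicate at 200 to 500 nM final to custom all-10-mer Agilent 4 × 180K arrays made double-stranded by primer extension. Gapped and ungapped 8-mers were scored.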

Experiment [2] deals with GST-NTL6(1-168) (Arabidopsis thaliana, UniProt Q9SCK6 1-168). A digest of the protocol: as §1
Sequence of GST-NTL6(1-168) (Q9SCK6 1-168): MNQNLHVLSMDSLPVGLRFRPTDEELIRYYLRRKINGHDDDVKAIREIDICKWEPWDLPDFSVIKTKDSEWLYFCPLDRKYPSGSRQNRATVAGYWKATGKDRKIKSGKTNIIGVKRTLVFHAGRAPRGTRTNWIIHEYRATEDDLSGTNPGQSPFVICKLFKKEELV
For experiment [3], the target named is T2, GST-ANAC019 NAC domain (Arabidopsis thaliana, UniProt Q9C932 14-162).
T2 sequence: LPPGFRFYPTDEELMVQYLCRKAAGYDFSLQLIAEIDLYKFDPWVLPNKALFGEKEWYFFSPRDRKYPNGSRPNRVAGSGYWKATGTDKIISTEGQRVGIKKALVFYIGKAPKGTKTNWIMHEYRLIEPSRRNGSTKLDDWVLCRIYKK
A digest of the protocol:
as §1

The target of experiment [4] is T3, GST-ANAC055(1-171) (Arabidopsis thaliana, UniProt Q9LDY8 1-171).
T3 sequence: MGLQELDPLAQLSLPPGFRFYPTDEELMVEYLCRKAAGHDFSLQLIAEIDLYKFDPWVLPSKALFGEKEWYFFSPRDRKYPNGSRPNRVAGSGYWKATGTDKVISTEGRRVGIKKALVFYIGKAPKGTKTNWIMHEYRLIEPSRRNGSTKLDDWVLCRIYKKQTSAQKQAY
A digest of the protocol:
as §1

Experiment [5] addresses T4, GST-ATAF1 NAC domain (Arabidopsis thaliana, UniProt Q39013 7-158).
T4 sequence: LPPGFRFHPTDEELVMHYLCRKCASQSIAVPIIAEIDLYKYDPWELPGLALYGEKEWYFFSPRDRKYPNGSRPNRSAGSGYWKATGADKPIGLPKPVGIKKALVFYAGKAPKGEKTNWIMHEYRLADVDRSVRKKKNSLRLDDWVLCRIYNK
The procedure, abridged: as §1

For experiment [6], the target named is T5, GST-ANAC092(1-285) full length (Arabidopsis thaliana, UniProt Q9FKA0 1-285).
T5 sequence: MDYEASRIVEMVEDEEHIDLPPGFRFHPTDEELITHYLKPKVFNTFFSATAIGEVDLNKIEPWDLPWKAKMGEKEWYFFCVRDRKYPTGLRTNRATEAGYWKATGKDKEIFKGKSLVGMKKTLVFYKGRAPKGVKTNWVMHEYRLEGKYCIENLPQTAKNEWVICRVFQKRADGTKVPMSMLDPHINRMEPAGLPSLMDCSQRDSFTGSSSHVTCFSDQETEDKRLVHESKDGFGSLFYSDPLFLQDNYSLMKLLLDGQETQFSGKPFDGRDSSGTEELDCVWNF
A digest of the protocol:
as §1

The target of experiment [7] is T6, GST-NST2(1-184) (Arabidopsis thaliana, UniProt Q9M274 1-184).
T6 sequence: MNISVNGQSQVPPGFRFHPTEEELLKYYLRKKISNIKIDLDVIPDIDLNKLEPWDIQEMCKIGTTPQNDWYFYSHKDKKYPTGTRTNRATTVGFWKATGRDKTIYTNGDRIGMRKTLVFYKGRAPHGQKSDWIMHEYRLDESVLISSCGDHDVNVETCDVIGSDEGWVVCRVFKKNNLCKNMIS
The procedure, abridged:
as §1

The target in experiment [8] is T7, GST-NTL8 NAC domain (Arabidopsis thaliana, UniProt Q9XIN7 14-156).
T7 sequence: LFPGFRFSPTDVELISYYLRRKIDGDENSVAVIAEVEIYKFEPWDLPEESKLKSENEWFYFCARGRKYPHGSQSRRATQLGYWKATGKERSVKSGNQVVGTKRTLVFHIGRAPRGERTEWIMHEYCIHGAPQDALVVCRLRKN
A digest of the protocol:
as §1

Experiment [9] deals with T8, GST-SND1(1-203) (Arabidopsis thaliana, UniProt Q9LPI7 1-203).
T8 sequence: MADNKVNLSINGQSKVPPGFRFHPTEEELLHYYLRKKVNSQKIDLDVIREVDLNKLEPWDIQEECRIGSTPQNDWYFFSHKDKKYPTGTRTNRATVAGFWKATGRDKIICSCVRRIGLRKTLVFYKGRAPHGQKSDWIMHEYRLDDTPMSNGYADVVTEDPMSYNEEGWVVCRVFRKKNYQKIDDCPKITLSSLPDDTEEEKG
A digest of the protocol:
as §1

Experiment [10] deals with T9, GST-VND3 NAC domain (Arabidopsis thaliana, UniProt Q9FH59 12-162).
T9 sequence: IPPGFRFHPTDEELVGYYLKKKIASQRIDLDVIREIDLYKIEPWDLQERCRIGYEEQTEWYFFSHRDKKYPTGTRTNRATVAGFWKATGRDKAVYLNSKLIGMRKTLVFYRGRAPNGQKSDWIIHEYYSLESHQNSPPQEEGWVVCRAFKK
The procedure, abridged: as §1

In experiment [11] the target is T10, GST-VND7 NAC domain (Arabidopsis thaliana, UniProt Q9C8W9 9-158).
T10 sequence: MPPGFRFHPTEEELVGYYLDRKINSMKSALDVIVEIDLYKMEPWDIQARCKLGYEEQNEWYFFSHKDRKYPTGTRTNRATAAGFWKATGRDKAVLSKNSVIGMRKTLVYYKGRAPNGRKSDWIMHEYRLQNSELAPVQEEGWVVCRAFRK
A digest of the protocol:
as §1

For experiment [12], the target named is T11, GST-NAP(1-166) (Arabidopsis thaliana, UniProt O49255 1-166).
T11 sequence: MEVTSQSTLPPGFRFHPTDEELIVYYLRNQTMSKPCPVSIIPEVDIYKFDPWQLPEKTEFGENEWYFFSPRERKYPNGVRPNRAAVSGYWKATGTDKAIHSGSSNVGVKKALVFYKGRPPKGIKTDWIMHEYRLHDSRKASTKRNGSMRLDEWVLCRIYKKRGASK
The procedure, abridged:
as §1

With CTTACTTC, the binding signal in [1] came out at 0.272 E-score; in experiment [2], 0.413 E-score; in experiment [3], 0.227 E-score; in experiment [4], 0.191 E-score; in experiment [5], 0.209 E-score; in [6] it was 0.325 E-score. Also, the binding signal in experiment [7] came to 0.267 E-score; in experiment [8], 0.4 E-score; in experiment [9], 0.387 E-score; in experiment [10], 0.209 E-score; in experiment [11], 0.23 E-score.
Turning to TGGAGTAA, the binding signal in [1] came to 0.319 E-score; in experiment [2], 0.105 E-score; in experiment [4], 0.128 E-score; in experiment [5] it was 0.11 E-score; in [6], 0.342 E-score; in experiment [7], 0.317 E-score. For the same sequence, the binding signal in experiment [9] amounted to 0.454 E-score; in [10], 0.0609 E-score; in [11] it was 0.131 E-score.
With ACGCTACA, the binding signal in experiment [1] came out at 0.27 E-score; in experiment [2] it was 0.051 E-score; in experiment [4], 0.0711 E-score; in experiment [5], 0.0647 E-score; in experiment [6] it was 0.404 E-score; in experiment [12], 0.0555 E-score. The binding signal in experiment [7] stood at 0.249 E-score; in experiment [9] it was 0.402 E-score; in [10] it was 0.101 E-score; in [11], 0.0811 E-score.
In the case of TAAGGAAA, the binding signal in [1] worked out at 0.212 E-score; in [2], 0.478 E-score; in experiment [4] it was 0.109 E-score; in experiment [5], 0.157 E-score; in experiment [6], 0.252 E-score; in experiment [12], 0.0748 E-score. The binding signal in [7] was found to be 0.152 E-score; in [8] it was 0.424 E-score; in experiment [9] it was 0.334 E-score; in [10] it was 0.16 E-score; in experiment [11], 0.0908 E-score.
With TACGCTAA, the binding signal turned out to be 0.433 E-score in [1]; 0.118 E-score in [2]; 0.0682 E-score in experiment [4]; 0.19 E-score in experiment [5]; 0.44 E-score in experiment [6]; 0.331 E-score in experiment [7]. For the same sequence, the values for the binding signal in experiment [9], in experiment [10] and in experiment [11] were 0.475 E-score, 0.171 E-score and 0.131 E-score, respectively.
CAAGCAAG: the binding signal in [1] is 0.369 E-score; in experiment [2], 0.235 E-score; in experiment [3], 0.163 E-score; in experiment [4], 0.0997 E-score; in experiment [5], 0.0612 E-score; in experiment [6] it was 0.419 E-score. Further, the binding signal in [7] stood at 0.265 E-score; in experiment [8], 0.111 E-score; in experiment [9], 0.395 E-score; in experiment [10], 0.0934 E-score; in experiment [11], 0.14 E-score.
Consider AAGCAAAC, for which the binding signal in experiment [1] is 0.331 E-score; in experiment [2], 0.359 E-score; in experiment [4], 0.194 E-score; in experiment [5] it was 0.137 E-score; in experiment [6], 0.355 E-score; in [12], 0.119 E-score. In addition, the binding signal stood at 0.31 E-score in [7]; 0.336 E-score in [8]; 0.401 E-score in experiment [9]; 0.181 E-score in experiment [10]; 0.206 E-score in experiment [11].
As to GAGGTAAC, the binding signal is 0.191 E-score in experiment [1]; 0.155 E-score in [2]; 0.078 E-score in [3]; 0.0779 E-score in experiment [5]; 0.2 E-score in experiment [6]; 0.078 E-score in experiment [7]. Moreover, the binding signal in experiment [8] was found to be 0.437 E-score; in [9], 0.236 E-score; in experiment [10] it was 0.0659 E-score; in [11] it was 0.0864 E-score.
For AAGCAACC, the binding signal in [1] is 0.425 E-score; in [2], 0.329 E-score; in [4] it was 0.0668 E-score; in experiment [5], 0.0659 E-score; in experiment [6] it was 0.453 E-score; in [7] it was 0.349 E-score. In addition, the binding signal in experiment [8] is 0.301 E-score; in experiment [9] it was 0.479 E-score; in experiment [10], 0.114 E-score; in [11], 0.136 E-score.
As for TATCGTAA, the binding signal in [1] is 0.2 E-score; in [2] it was 0.146 E-score; in experiment [4], 0.0984 E-score; in experiment [5] it was 0.188 E-score; in experiment [6], 0.337 E-score; in experiment [12], 0.0786 E-score. In addition, the binding signal in [7] turned out to be 0.282 E-score; in [9], 0.418 E-score; in [10] it was 0.143 E-score; in experiment [11], 0.236 E-score.
On to GTAACTTA, for which the binding signal in experiment [1] came out at 0.271 E-score; in [2], 0.375 E-score; in experiment [4], 0.185 E-score; in experiment [5] it was 0.233 E-score; in [6], 0.357 E-score; in experiment [12] it was 0.133 E-score. The binding signal is 0.306 E-score in experiment [7]; 0.229 E-score in experiment [8]; 0.43 E-score in experiment [9]; 0.195 E-score in [10]; 0.141 E-score in experiment [11].
GTGGAGTA: the binding signal in [1] stood at 0.275 E-score; in experiment [2], 0.0723 E-score; in experiment [4] it was 0.0843 E-score; in [5], 0.217 E-score; in experiment [6] it was 0.332 E-score; in experiment [12], 0.0918 E-score. The binding signal in experiment [7] turned out to be 0.242 E-score; in experiment [9], 0.402 E-score; in experiment [10], 0.0649 E-score; in experiment [11], 0.15 E-score.
With AAGCAAGC, the binding signal in [1] was found to be 0.344 E-score; in experiment [2], 0.167 E-score; in experiment [3] it was 0.0929 E-score; in [6], 0.417 E-score; in experiment [7] it was 0.23 E-score; in [8], 0.209 E-score. Besides, the binding signal in experiment [9] turned out to be 0.443 E-score; in experiment [10] it was 0.139 E-score; in experiment [11] it was 0.114 E-score.
As to ACCTTAAC, the binding signal in [1] came to 0.126 E-score; in experiment [2] it was 0.415 E-score; in experiment [4], 0.156 E-score; in experiment [5] it was 0.155 E-score; in [6], 0.147 E-score; in experiment [7] it was 0.154 E-score. In addition, the binding signal in experiment [8] stood at 0.16 E-score; in [9], 0.13 E-score; in [10] it was 0.156 E-score; in experiment [11], 0.077 E-score.
GAGGAAAA: the binding signal in experiment [1] stood at 0.152 E-score; in experiment [2] it was 0.188 E-score; in experiment [5], 0.1 E-score; in experiment [6] it was 0.152 E-score; in experiment [8], 0.402 E-score; in experiment [9] it was 0.142 E-score. The values for the binding signal in [10] and in experiment [11] were 0.12 E-score and 0.114 E-score, respectively.
